Laboratory results reported in PubChem BioAssay (NCI).
About 83,000 compounds went through this panel and 20% of them were active in at least one assay; those are over-represented in the sample as a whole.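 A percent growth of 40 corresponds to 60% growth inhibition; 0 means no net growth; -100 means all cells died. Active threshold: below 10.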 A number with no mark means an inactive call. The source made the active and inactive calls.

How the values were obtained:
Assay in all cases: NCI-60 one-dose screen, 48 h (100 = growth as untreated, 0 = no growth, -100 = all killed)
Conditions in all cases: 10 µM unless noted
SR leukemia = system: SR leukemia
RPMI-8226 leukemia = system: RPMI-8226 leukemia
OVCAR-8 ovarian = system: OVCAR-8 ovarian
OVCAR-5 ovarian = system: OVCAR-5 ovarian
OVCAR-4 ovarian = system: OVCAR-4 ovarian
SK-OV-3 ovarian = system: SK-OV-3 ovarian
IGROV1 ovarian = system: IGROV1 ovarian
OVCAR-3 ovarian = system: OVCAR-3 ovarian
HS 578T breast = system: HS 578T breast
NCI/ADR-RES ovarian = system: NCI/ADR-RES ovarian
T-47D breast = system: T-47D breast
BT-549 breast = system: BT-549 breast
MDA-MB-435 melanoma = system: MDA-MB-435 melanoma
SW-620 colon = system: SW-620 colon
MCF7 breast = system: MCF7 breast
HCC-2998 colon = system: HCC-2998 colon
KM12 colon = system: KM12 colon
HCT-116 colon = system: HCT-116 colon

| SMILES | growth (SR leukemia) | growth (RPMI-8226 leukemia) | growth (OVCAR-8 ovarian) | growth (OVCAR-5 ovarian) | growth (OVCAR-4 ovarian) | growth (SK-OV-3 ovarian) | growth (IGROV1 ovarian) | growth (OVCAR-3 ovarian) | growth (HS 578T breast) | growth (NCI/ADR-RES ovarian) | growth (T-47D breast) | growth (BT-549 breast) | growth (MDA-MB-435 melanoma) | growth (SW-620 colon) | growth (MCF7 breast) | growth (HCC-2998 colon) | growth (KM12 colon) | growth (HCT-116 colon) |
| --- | --- | --- | --- | --- | --- | --- | --- | --- | --- | --- | --- | --- | --- | --- | --- | --- | --- | --- |
| CCCn1cnc2c(c1=N)C(c1ccc(Cl)cc1)c1sc3c(F)cccc3c1O2 (stereo not drawn) | 24.7% | 29.6% | 86.4% | 81.6% | 66.2% | 102% | 59.5% | 81.4% | 91.2% | 80.7% | 64.6% | 105% | 77.7% | 55.5% | 32.3% | -20% (active) | 66.6% | – |
| CCOc1ccccc1NC(=O)CCC(=O)OC | 97.8% | 104% | 119% | 110% | 95.4% | 103% | 100% | 108% | 106% | 113% | 88.7% | 106% | 102% | 104% | 90.4% | – | 100% | 97.5% |
| CCOC(=O)CSc1nc2sc3c(c2c(=O)n1-c1ccccc1)CCCCC3 | 103% | 105% | 103% | 103% | 116% | 100% | 106% | 93.5% | 103% | 108% | 94.4% | 110% | 107% | 98.1% | 94.5% | 114% | 104% | – |
| CCCN1C2CCC1/C(=C\c1ccc(OC)cc1)C(=O)/C2=C/c1ccc(OC)cc1 | 45.4% | 40.7% | 72.6% | 93.5% | 73.5% | 79.4% | 82.2% | 81.8% | 92% | 77% | 45.3% | 87.2% | 63.5% | 90.4% | 75.8% | – | 74.2% | 61.9% |
| COC(=O)c1c(C)nc(C)c2c1C(=O)C(Br)=C(NCCCCO)C2=O | 46.4% | 75.1% | 57.7% | 101% | 38.4% | 121% | 52.9% | 1.87% (active) | 87.7% | 80% | 76.9% | 91.2% | -25.3% (active) | 67.8% | 37.8% | 78.7% | 61.9% | – |
| CCOC(=O)c1c(NC(=S)Nc2ccc([N+](=O)[O-])cc2)sc2c1CCCCC2 | 61.7% | 46.7% | 77.3% | 93.7% | 71.6% | 66% | 89.7% | 65.1% | 81.8% | 54% | 58.9% | 86.3% | 88.2% | 98.8% | 70.1% | – | 72.2% | 70.5% |
| Cc1[nH]c(C(=O)Nc2ccccc2OC2CCNC2)c(Cl)c1Cl (stereo not drawn) | 0.45% (active) | 79% | 94% | 95.5% | 79.1% | 99.3% | 66.5% | 84.5% | 93.2% | 86.7% | 83.2% | 88% | 86.4% | 79.8% | 67.3% | 94.4% | 84.2% | – |
| Nc1ncc(-c2ccc3ncnc(N4CCc5cc(F)c(Cl)cc54)c3c2)cc1C=O | 18.7% | -4.54% (active) | 31.4% | 9.67% (active) | 34.5% | -3.8% (active) | -35.9% (active) | 0.575% (active) | -18.9% (active) | 28.6% | 7.88% (active) | 9.08% (active) | 0.36% (active) | 37.9% | 11.8% | 21.2% | 39.2% | – |
| CCCCCCCCCCCCCCCCCCOc1ccccc1CC(=O)OCC[N+]1(C)CCCCC1 | 10% | -10.2% (active) | 21.9% | 54.8% | 32% | 96.6% | -32.1% (active) | 61.7% | 62.3% | 92.3% | 66.9% | 58% | 57% | 68.3% | 51.1% | – | 86.5% | 30.2% |
